Experimental findings from the OligoGym collection are described below.
Note: reference of the scale not given here.

In the first experiment the target is C9orf37. The experiment is described as follows: pooled miR-30 sensor sort-seq; sequence = guide strand. The note with it: shRNA.
The sequence TTTGTCAGTTACCTTATCTATA came in with a sensor-assay potency score (higher = more potent) of -0.888.
The sequence TATCTATAAAATGCACAGGACC displayed a sensor-assay potency score (higher = more potent) of -1.69.
For ATGGTGGTGAAGAAGGCTCTGG, the sensor-assay potency score (higher = more potent) is -0.917.
For the sequence TCCAGTTCTCCTTTAGGGCGAA, the sensor-assay potency score (higher = more potent) was -0.959.
Same read-out and setting: with TACCTTATCTATAAAATGCACA the figure was -0.634; with TCAAATTCCAGTTCTCCTTTAG, -1.07.
On the same count and under the same terms, the value for TTATCTATAAAATGCACAGGAC was -1.03.
The same measure, in the same setting: with TTACCTTATCTATAAAATGCAC the figure was -0.752; with TTCTGTGGAACAGCATTTCTCA, -0.352; with TTCTCCTTTAGGGCGAAGGGGT, -1.42.
For TCTGTGGAACAGCATTTCTCAA, the sensor-assay potency score (higher = more potent) is -1.65.
Same read-out and setting: with AAATGCACAGGACCAGGCCGGG the figure was -1.34.

The target in another experiment is C9orf72. The description is as above. To be noted: shRNA.
TTACAGGAATCACTTCTCCAGT came in with a sensor-assay potency score (higher = more potent) of -1.29.
On the same count and under the same terms, the value for TAAATCAAGGTCTATCTTCAGG was -0.851; that for TAAAATAAACAAAACACCCTAA was 0.0855.
Same read-out and setting: with TTGACATCCACATCTATGTGTG the figure was -0.37; with TATATTGTAAACATAGGTCTGT, 0.698; with TAATCTATCAACACACACTCTA, 0.268.
Still for that read-out and setting: the value for TATGCATCCATATTCTTCCTTT was -0.33.
For the sequence TTTCACTAGAGTGTCTCTGTGT, the sensor-assay potency score (higher = more potent) turned out to be 0.565.
The same measure, in the same setting: the value for TACAGTAATTCTACACACCAAA was -0.818; that for TATTTCTTCAGGAACACTGTGT was 0.74; that for TACATCTATAGCACCACTCTCT was -0.415.
On the same count and under the same terms, with TTAATCTATCAACACACACTCT the figure was -0.521.

The next experiment addresses C9orf93. The description is as above. The note with it: shRNA.
Regarding TTTGGTAAAGGTGTCTTCCTGA, the sensor-assay potency score (higher = more potent) is 0.821.
TTGAATGGTCTCGTGATCCTAT yielded a sensor-assay potency score (higher = more potent) of 0.611.
For the sequence TAAACAACGCAACTGCTCCTTT, the sensor-assay potency score (higher = more potent) was 0.206.
In turn, TTCCTTTCTAGCAACAGCTAGG gave a sensor-assay potency score (higher = more potent) of -0.694.
In the case of TTGTCTTTGCTTGAAGTTCTGA, the sensor-assay potency score (higher = more potent) was 0.0324.
Same read-out and setting: with TTAACTCTTTATTAACATCAGC the figure was -1.03.
The same measure, in the same setting: with TTTGCTTCTGCAACGATGCTGT the figure was 0.756; with TTTAGTGTGAGAGTCTATCTTC, 0.39.
Still for that read-out and setting: with TTGGTTGTTATTTCTAACTTTT the figure was -0.955.
As to TTGCACAGCAGTATCTTGCTCC, the sensor-assay potency score (higher = more potent) was 0.17.
On the same count and under the same terms, the value for TTAATTGTACTGTTAACTCTTC was -0.0565.

The target of the next experiment is CA4. Described as above. To be noted: shRNA.
Sequence TGTCTGTTCCTTGTCGTAGTAC had a sensor-assay potency score (higher = more potent) of -0.69.
Regarding TGTCGTAGTACAGCTTCTGAGA, the sensor-assay potency score (higher = more potent) is -0.691.
As to TTTTTTGTCCACCTTTGCCTTG, the sensor-assay potency score (higher = more potent) was -1.1.
Same read-out and setting: with TCCAGCAACATCATCACTGAGT the figure was -1.67.
For the sequence TTTTTGTCCACCTTTGCCTTGG, the sensor-assay potency score (higher = more potent) is -0.0193.
